# Assay outcomes deposited in PubChem BioAssay by Broad Institute.
# The entries come from a sample that favours hits as a whole.
# Tgondii IFNg – blocks Toxoplasma gondii growth in the presence of IFN-gamma; 3.8% of 69,000 active; Toxoplasma gondii growth in IFN-gamma-treated host cells; active compounds read low; activity change, negative = inhibition, % (concentration not given with the values); AID 1259416; in the data active = activity change below about -70%, passing the limit was not always enough;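 note: host cells are HeLa cells infected with Toxoplasma gondii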
# * = called active by the depositor; ! = a repeat was not active.
SMILES,Tgondii IFNg
O=C(Cn1cnc2c([nH]c3ccc(Br)cc32)c1=O)N1CCN(c2ccccn2)CC1,40
Cc1ccccc1N1CCN(Cc2ccc(S(C)(=O)=O)cc2)C(C)C1 (centres undefined),-17
CC(Cc1cccnc1)n1ccnc1-c1cccnc1 (centres undefined),15
CC(=O)Nc1cc(C(C)(C)C)nn1-c1ccc(Cl)cc1,-5
CO[C@H]1CCN(c2ncc(F)cn2)[C@H]1Cc1ccccc1,-7
COc1ncccc1-c1cc(N)nc(N2CCCC2)n1,-5
COc1cccc(CN2CCN(Cc3ccc(-n4cccn4)cc3)CC2=O)c1,-7
CC(C)CN1C[C@@H]2[C@@H](C1)C(=O)NC21CCN(C(=O)Nc2ccc(Cl)cc2)CC1,-109*
Cc1c(C)c(C)c(C(=O)CCc2cccc(NC(=O)C3CCC3)c2)c(C)c1C,-92*
O=C(COc1ccccc1)N1CCc2c([nH]c3ccccc23)C1c1ccc(F)cc1 (centres undefined),-64
COc1cc([C@@H]2c3cc4c(cc3[C@@H](O[C@@H]3O[C@@H]5CO[C@@H](C)O[C@H]5[C@H](O)[C@H]3O)[C@H]3COC(=O)[C@H]23)OCO4)cc(OC)c1O,-80*
Cc1ccc(C2c3[nH]c4ccccc4c3CCN2C(=O)c2ccc(N(C)C)cc2)cc1 (centres undefined),-119*
Cc1ccc(C)c(NC(=O)CCN2CCC(OCc3cccnc3)CC2)c1,4
CN(C)CC(=O)NCCC1CCCCN1 (centres undefined),-5
COc1cc2c(Nc3ccc(NC(=O)c4ccccc4)cc3)ncnc2cc1OCCCN1CCOCC1,-76*!
CS(=O)(=O)N1CCCC2(COCCN(c3cnccn3)C2)C1 (centres undefined),0
Cc1cnc(N2CC[C@@H]3[C@H]2CCN3S(=O)(=O)C2CC2)nc1,-21
CC(C)CCN1Cc2c(C(=O)Nc3cccc(F)c3)ncn2-c2ccccc2S1(=O)=O,-83*
Cc1ncc(C(=O)NCc2ccccc2)c(CCNC(=O)c2ccc3c(c2)nc(C)n3C)n1,1
O=C(CCC1Nc2c3ccccc3nc(=S)n2C1=O)N1CCN(c2ccccc2F)CC1 (centres undefined),7
CN(C)C(=O)N1CC2(CCOCC2)c2cc(NC(=O)C3CCC3)ccc21,7
Cc1cc(C(=O)Nc2ccc3c(c2)CCC(=O)N3)no1,31
CCC(=O)N1CCC2C(C[C@@H](CN3CCCC3)N2c2nccs2)C1 (some centres undefined),2
COc1cc2c(Oc3ccc4[nH]c(C)cc4c3F)ncnc2cc1OCCCN1CCCC1,-59
CN(Cc1ccccn1)C(=O)c1ccc2onc(-c3coc(-c4ccccc4)n3)c2c1,-15
SMILES,Tgondii IFNg
C[C@]1(Cn2ccnn2)C(C(=O)O)N2C(=O)CC2S1(=O)=O (some centres undefined),1
COc1cccc(-c2nc3c(s2)CN(S(=O)(=O)c2ccc(C)c(C)c2)CC3)c1,-104*
Cn1ccnc1CN(Cc1ccncc1)C[C@@H]1CCC(=O)N1,1
CS(=O)(=O)N1CCn2cc(CN3CCCC3)nc2C1,11
CN1CC[C@@]2(CN(Cc3ccco3)C[C@H]2c2ccccc2)C1=O,2
C=C1/C(=C\C=C2\CCC[C@]3(C)[C@@H]([C@H](C)CCCC(C)C)CC[C@@H]23)C[C@@H](O)C[C@@H]1O,-63
CCn1cc(S(=O)(=O)N2CCC3(CC2)C(=O)NCCCN3C)cn1,4
COc1cc2c(cc1OC)CN(Cc1c(C(C)C)[nH]c3ncccc13)CC2,-38
COc1ccc(-c2nn(-c3ccccc3)cc2CNCc2cc(C(C)C)no2)c(F)c1,64
O=C(Nc1ccccc1)c1c(O)c2cccnc2n(-c2cccc(F)c2)c1=O,49
COc1ccccc1-c1nc(Cc2noc(-c3ccccn3)n2)c(C)o1,28
CCOc1ccccc1NC(=O)c1cnccn1,-46
CN1C(=O)c2cc(NC(=O)NCc3ccccc3)ccc2OC[C@H]2O[C@H](CC(=O)NCC3CCCCC3)CC[C@@H]21,-20
O=C(NCc1csc2ccc(Cl)cc12)c1cccnc1Oc1ccc(Cl)cc1,-61
O=C(Nc1cccc(F)c1)c1c(O)c2cccnc2n(-c2cccc(F)c2)c1=O,42
O=C(c1ccc(CN2CCS(=O)(=O)CC2)cc1)N1C[C@H]2CC=CC[C@H]2C1,5
O=C(NC(=O)c1csnn1)Nc1cc(C(F)(F)F)cc(C(F)(F)F)c1,-101*
CCN(CC)c1ncnc2c1CCN(c1ccc(C)nn1)CC2,49
CC(C)C1CN(C(=O)CCc2ccc(=O)[nH]n2)CCCN1CC1CC1 (centres undefined),42
O=C(NO)c1cnc(N2CCN(S(=O)(=O)c3ccc4ccccc4c3)CC2)nc1,-70
Cc1nc(C(Cc2c[nH]c3ccccc23)NS(=O)(=O)c2ccc(F)c(C)c2)cc(=O)[nH]1 (centres undefined),23
Cc1cccc(N2C(=O)CC(Sc3nnc(C)s3)C2=O)c1 (centres undefined),-5
Cc1nn(C)c(C(=O)N(C)CC2COc3ccccc3O2)c1Cl (centres undefined),-11
Cc1ccccc1-c1nnc(NC(=O)CSc2ncc(-c3ccc(Cl)cc3)[nH]2)s1,10
COc1ccc(S(=O)(=O)Nc2ccc3c(c2)OC[C@@H](C)N(Cc2cc(F)ccc2F)C[C@@H](C)[C@H](OC)CN(C)C3=O)cc1,-90*
Cc1ccc(C2c3[nH]c4ccccc4c3CCN2C(=O)c2cccc(F)c2)cc1 (centres undefined),-129*
CC1CCCCN1S(=O)(=O)c1ccc2c(c1)CCC(=O)N2CC(=O)Nc1ccc2c(c1)OCCO2 (centres undefined),-12
